Data from PubChem BioAssay AID1159580 (chemical genetic matrix, 2015).
The campaign covered roughly 5,500 compounds. About 2,000 (36%) were called active. Not shown: some 18% with an inconclusive outcome. Rule as the data show it: active = normalized growth mostly below about 0.91 (no sharp cut-off); inconclusive = no clear call, values can overlap the other calls; inactive = mostly above about 0.92. Some of the results follow.

Experiment: chemical genetic growth profiling, strain panel (AID 1159580);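 also: tested at 20 µM; growth read once vehicle control cultures reached saturation at 30 °C; 1 = growth at the plate median or of vehicle wells; lower values mean less growth of the strain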
Details: growth OD

Measured: normalized growth

C[C@H](COc1ccccc1)N[C@H](C)[C@H](O)c1ccc(O)cc1
inactive: S. cerevisiae deletion strains, locus YJR043C, strain POL32, active compounds read low 1.04 | S. cerevisiae deletion strains, locus YJR066W, strain TOR1, active compounds read low 0.946 | S. cerevisiae deletion strains, locus YKL009W, strain mrt4, active compounds read low 0.99 | S. cerevisiae deletion strains, locus YKL068W, active compounds read low 0.989 | S. cerevisiae deletion strains, locus YKL085W, strain MDH1 (second series), active compounds read low 0.977 | S. cerevisiae deletion strains, locus YKL085W, strain MDH1, active compounds read low 0.977 | S. cerevisiae deletion strains, locus YKL160W, strain elf1, active compounds read low 0.983 | S. cerevisiae deletion strains, locus YKL190W, strain CNB1, active compounds read low 1 | S. cerevisiae deletion strains, locus YKR001C, strain vps1, active compounds read low 1.01 | S. cerevisiae deletion strains, locus YKR026C, strain gcn3, active compounds read low 0.993 | S. cerevisiae deletion strains, locus YKR091W, strain srl3, active compounds read low 0.995 | S. cerevisiae deletion strains, locus YLL001W, strain dnm1, active compounds read low 0.966 | S. cerevisiae deletion strains, locus YLL026W, active compounds read low 1.01 | S. cerevisiae deletion strains, locus YLL041C, strain sdh2, active compounds read low 0.993 | S. cerevisiae deletion strains, locus YLR027C, strain aat2, active compounds read low 1.01 | S. cerevisiae deletion strains, locus YLR039C, strain RIC1, active compounds read low 0.898 | S. cerevisiae deletion strains, locus YLR058C, strain SHM2, active compounds read low 0.987 | S. cerevisiae deletion strains, locus YLR102C, strain apc9, active compounds read low 0.99 | S. cerevisiae deletion strains, locus YLR113W, strain HOG1, active compounds read low 0.962 | S. cerevisiae deletion strains, locus YLR221C, strain rsa3, active compounds read low 0.974 | S. cerevisiae deletion strains, locus YLR258W, strain gsy2, active compounds read low 0.997 | S. cerevisiae deletion strains, locus YLR262C, strain YPT6 (second series), active compounds read low 0.929 | S. cerevisiae deletion strains, locus YLR262C, strain YPT6, active compounds read low 1.04 | S. cerevisiae deletion strains, locus YLR268W, strain sec22, active compounds read low 0.999 | S. cerevisiae deletion strains, locus YLR320W, strain mms22, active compounds read low 0.97 | S. cerevisiae deletion strains, locus YLR330W, strain CHS5, active compounds read low 0.988 | S. cerevisiae deletion strains, locus YLR342W, strain FKS1 (second series), active compounds read low 1.01 | S. cerevisiae deletion strains, locus YLR342W, strain FKS1, active compounds read low 0.997 | S. cerevisiae deletion strains, locus YLR357W, strain rsc2, active compounds read low 0.95 | S. cerevisiae deletion strains, locus YLR370C, strain arc18, active compounds read low 0.994 | S. cerevisiae deletion strains, locus YLR371W, strain rom2, active compounds read low 0.98 | S. cerevisiae deletion strains, locus YLR384C, strain iki3, active compounds read low 1 | S. cerevisiae deletion strains, locus YLR418C, strain cdc73, active compounds read low 1.01 | S. cerevisiae deletion strains, locus YML016C, strain PPZ1, active compounds read low 0.986 | S. cerevisiae deletion strains, locus YML032C, strain rad52, active compounds read low 0.999 | S. cerevisiae deletion strains, locus YML120C, strain ndi1, active compounds read low 0.985 | S. cerevisiae deletion strains, locus YML124C, strain tub3, active compounds read low 0.983 | S. cerevisiae deletion strains, locus YMR058W, strain fet3, active compounds read low 0.988 | S. cerevisiae deletion strains, locus YMR078C, strain ctf18, active compounds read low 0.985 | S. cerevisiae deletion strains, locus YMR125W, strain sto1, active compounds read low 0.984 | S. cerevisiae deletion strains, locus YMR129W, active compounds read low 0.99 | S. cerevisiae deletion strains, locus YMR205C, strain PFK2, active compounds read low 0.974 | S. cerevisiae deletion strains, locus YMR223W, strain ubp8, active compounds read low 0.96 | S. cerevisiae deletion strains, locus YMR231W, strain pep5, active compounds read low 1 | S. cerevisiae deletion strains, locus YMR307W, strain GAS1, active compounds read low 1.05 | S. cerevisiae deletion strains, locus YNL067W, strain RPL9B, active compounds read low 1 | S. cerevisiae deletion strains, locus YNL071W, strain lat1, active compounds read low 1.01 | S. cerevisiae deletion strains, locus YNL128W, strain TEP1, active compounds read low 0.979 | S. cerevisiae deletion strains, locus YNL183C, strain NPR1, active compounds read low 0.95 | S. cerevisiae deletion strains, locus YNL209W, strain ssb2, active compounds read low 0.994 | S. cerevisiae deletion strains, locus YNL233W, strain BNI4, active compounds read low 0.979 | S. cerevisiae deletion strains, locus YNL248C, strain rpa49, active compounds read low 0.985 | S. cerevisiae deletion strains, locus YNL250W, strain rad50, active compounds read low 0.977 | S. cerevisiae deletion strains, locus YNL271C, strain bni1, active compounds read low 0.993 | S. cerevisiae deletion strains, locus YNL298W, strain CLA4, active compounds read low 0.989 | S. cerevisiae deletion strains, locus YNL307C, strain MCK1, active compounds read low 0.988 | S. cerevisiae deletion strains, locus YNL322C, strain KRE1 (second series), active compounds read low 0.998 | S. cerevisiae deletion strains, locus YNR049C, strain mso1, active compounds read low 0.991 | S. cerevisiae deletion strains, locus YNR052C, strain pop2, active compounds read low 0.987 | S. cerevisiae deletion strains, locus YOL012C, strain htz1 1.14 | S. cerevisiae deletion strains, locus YOL147C, strain pex11, active compounds read low 0.99 | S. cerevisiae deletion strains, locus YOR001W, strain rrp6, active compounds read low 1.01 | S. cerevisiae deletion strains, locus YOR061W, strain CKA2, active compounds read low 0.994 | S. cerevisiae deletion strains, locus YOR069W, strain VPS5, active compounds read low 0.98 | S. cerevisiae deletion strains, locus YOR070C, strain gyp1, active compounds read low 0.993 | S. cerevisiae deletion strains, locus YOR080W, strain dia2, active compounds read low 1 | S. cerevisiae deletion strains, locus YOR083W, strain WHI5, active compounds read low 0.987 | S. cerevisiae deletion strains, locus YOR106W, strain vam3, active compounds read low 0.979 | S. cerevisiae deletion strains, locus YOR136W, strain idh2, active compounds read low 0.999 | S. cerevisiae deletion strains, locus YOR144C, strain elg1, active compounds read low 0.999 | S. cerevisiae deletion strains, locus YOR184W, strain ser1, active compounds read low 1 | S. cerevisiae deletion strains, locus YOR231W, strain MKK1, active compounds read low 0.948 | S. cerevisiae deletion strains, locus YOR265W, strain rbl2, active compounds read low 1.01 | S. cerevisiae deletion strains, locus YOR270C, strain vph1, active compounds read low 0.978 | S. cerevisiae deletion strains, locus YOR290C, strain snf2, active compounds read low 0.938 | S. cerevisiae deletion strains, locus YOR316C, strain cot1, active compounds read low 0.986 | S. cerevisiae deletion strains, locus YPL051W, strain arl3, active compounds read low 0.982 | S. cerevisiae deletion strains, locus YPL055C, strain LGE1, active compounds read low 0.965 | S. cerevisiae deletion strains, locus YPL078C, strain atp4, active compounds read low 0.993 | S. cerevisiae deletion strains, locus YPL106C, strain sse1, active compounds read low 0.948 | S. cerevisiae deletion strains, locus YPL240C, strain hsp82, active compounds read low 1.01 | S. cerevisiae deletion strains, locus YPL256C, strain CLN2, active compounds read low 0.926 | S. cerevisiae deletion strains, locus YPR119W, strain clb2, active compounds read low 0.99 | S. cerevisiae deletion strains, locus YPR141C, strain kar3, active compounds read low 0.975 | S. cerevisiae deletion strains, locus YPR163C, strain tif3, active compounds read low 0.989 | S. cerevisiae deletion strains, locus YPR167C, strain met16, active compounds read low 0.993 | S. cerevisiae deletion strains, strain wtn01, active compounds read low 0.986 | S. cerevisiae strains, strain wild type, active compounds read low 0.993
